# High-throughput results: PubChem BioAssay, Broad Institute
# Shown is part of a subset that was picked to be rich in hits.
# miR-122 inh – raises miR-122 sensor activity in Huh7 cells; activation, % at 12.5 µM; 340,000 tested, 0.14% active; Huh7 psiCHECK-miR122 Renilla luciferase sensor, 48 h;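 active = mean activation of 30% or more, with every replicate also reaching 30%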;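 also: 0% = median of neutral control wells and 100% = median of positive control wells; higher luciferase signal means stronger suppression of miR-122 activity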
# Numbers without * were called inactive.
SMILES,miR-122 inh
C[C@H](CO)N1C[C@H](C)[C@@H](CN(C)Cc2ccc(C(F)(F)F)cc2)Oc2c(cccc2N(C)C)C1=O,-98
C[C@H]1CN([C@@H](C)CO)S(=O)(=O)c2ccc(C#Cc3ccccc3)cc2O[C@@H]1CN(C)C(=O)Nc1ccc2c(c1)OCO2,-51
CN1CCN(c2ccc(Cl)cc2NC(=O)c2ccc(S(=O)(=O)N3CCCCCC3)cc2)CC1,40*
C[C@H](CO)N1C[C@H](C)[C@@H](CN(C)CC2CCOCC2)Oc2ncc(-c3cncnc3)cc2C1=O,4
COc1cccc(NC(=O)N(C)C[C@@H]2Oc3ncc(C#Cc4ccncc4)cc3C(=O)N([C@@H](C)CO)C[C@H]2C)c1,33*
COc1ccccc1-c1cnc2c(c1)C(=O)N([C@H](C)CO)C[C@@H](C)[C@@H](CN(C)Cc1ccccc1)O2,-3
C[C@@H]1CN([C@H](C)CO)C(=O)c2cc(-c3cncnc3)cnc2O[C@H]1CN(C)Cc1ccccc1,-2
CCCC#Cc1cnc2c(c1)C(=O)N([C@H](C)CO)C[C@H](C)[C@H](CN(C)Cc1cccnc1)O2,-2
COc1ccc(C#Cc2cnc3c(c2)C(=O)N([C@H](C)CO)C[C@H](C)[C@@H](CN(C)CC2CCCC2)O3)cc1,1
COc1ccccc1C(=O)Nc1ccc2c(c1)C(=O)N(C)[C@H]1CC[C@H](CC(=O)NCc3ccc(Cl)c(Cl)c3)O[C@H]1CO2,-308
COCC#Cc1cnc2c(c1)C(=O)N([C@@H](C)CO)C[C@H](C)[C@H](CN(C)C(=O)Cc1ccccc1)O2,0
COCC#Cc1cnc2c(c1)C(=O)N([C@H](C)CO)C[C@H](C)[C@@H](CN(C)C(=O)Cc1ccccc1)O2,-6
Cc1ccccc1NCN1C(=O)C2C3C=CC(C3)C2C1=O (centres undefined),34*
CN1C(=O)c2cc(NC(=O)Nc3ccccc3F)ccc2OC[C@@H]2O[C@@H](CC(=O)NCc3ccc(-c4ccccc4)cc3)CC[C@H]21,48*
C[C@H](CO)N1C[C@H](C)[C@@H](CN(C)Cc2ccccn2)Oc2cc(-c3cccc(C#N)c3)ccc2S1(=O)=O,-39
CN1C(=O)c2cc(NC(=O)Cc3cccs3)ccc2OC[C@@H]2O[C@H](CC(=O)NCc3ccc(-c4ccccc4)cc3)CC[C@@H]21,-188
CO[C@H]1CN(C)C(=O)c2cc(NC(=O)Nc3ccc(Cl)c(Cl)c3)ccc2OC[C@H](C)NC[C@H]1C,51*
CN1C(=O)c2cc(NC(=O)NC3CCCC3)ccc2OC[C@H]2O[C@@H](CC(=O)O)CC[C@H]21,-138
C[C@@H]1CN([C@@H](C)CO)S(=O)(=O)c2ccc(C#CCC3CCCC3)cc2O[C@@H]1CN(C)C(=O)CN(C)C,7
C[C@H]1CN([C@@H](C)CO)C(=O)c2cc(-c3ccc(F)cc3)cnc2O[C@H]1CN(C)Cc1ccc(C(=O)O)cc1,-27
CCCC(O)C#Cc1cnc2c(c1)C(=O)N([C@H](C)CO)C[C@H](C)[C@H](CN(C)Cc1ccccc1)O2 (some centres undefined),-6
Cc1nn(Cc2ccccc2Cl)c2sc(C(=O)OC3CCCC3=O)cc12 (centres undefined),36*
CCCNC(=O)Nc1ccc2c(c1)OC[C@H](C)NC[C@@H](C)[C@H](OC)CN(C)C2=O,5
C[C@H]1CN([C@@H](C)CO)C(=O)c2cc(Br)cnc2O[C@H]1CN(C)Cc1ccc2c(c1)OCO2,12
C[C@@H]1CN([C@@H](C)CO)S(=O)(=O)c2ccc(C#CC3CC3)cc2O[C@H]1CN(C)Cc1ccccn1,0
SMILES,miR-122 inh
COc1ccccc1-c1cnc2c(c1)C(=O)N([C@H](C)CO)C[C@H](C)[C@H](CN(C)Cc1ccccc1)O2,-2
O=C(Nc1ccc(OC(F)F)cc1)Nc1cccc(C(F)(F)F)c1,44*
O=C(Nc1ccc(S(=O)(=O)NCC2CCCO2)cc1)c1cccc(F)c1 (centres undefined),-91
COc1cccc(-c2cnc3c(c2)C(=O)N([C@@H](C)CO)C[C@H](C)[C@H](CN(C)Cc2cccnc2)O3)c1,-5
COCC(=O)Nc1ccc2c(c1)C(=O)N(C)[C@@H]1CC[C@H](CC(=O)NCCCN(C)C)O[C@H]1CO2,45*
COc1cccc(NS(=O)(=O)c2ccc(Br)s2)c1,-218
CCS(=O)(=O)Nc1ccc2c(c1)C(=O)N(C)C[C@H](OC)[C@@H](C)CN[C@@H](C)CO2,-3
Cc1cc(C)cc(NS(=O)(=O)c2ccc(NC(=S)NC(=O)c3cccs3)cc2)c1,-133
C[C@@H]1CN([C@@H](C)CO)C(=O)c2cccc(NC(=O)c3ccc(-c4nccs4)cc3)c2O[C@H]1CN(C)Cc1ccc2c(c1)OCO2,38*
C[C@H]1CN([C@@H](C)CO)C(=O)c2cc(-c3ccccc3)cnc2O[C@H]1CN(C)C(=O)c1cccnc1,0
C[C@H](O)C#Cc1ccc2c(c1)O[C@H](CN(C)CC1CCOCC1)[C@@H](C)CN([C@@H](C)CO)S2(=O)=O,-3
O=C(Nc1ccc2c(c1)OCCO2)C1CCN(S(=O)(=O)c2ccccc2)CC1,-177
CCCNC(=O)C[C@@H]1CC[C@H]2[C@H](COc3ccc(NC(=O)Nc4ccccc4F)cc3C(=O)N2C)O1,-100
CCCC(=O)Nc1ccc2c(c1)C(=O)N(C)C[C@H](OC)[C@H](C)CN(CCC)[C@H](C)CO2,0
COc1cccc(-c2cnc3c(c2)C(=O)N([C@@H](C)CO)C[C@H](C)[C@H](CN(C)CC2CCOCC2)O3)c1,8
Cc1ccc(NC(=O)CN(C)C(=O)Cn2ncc(Cl)c(Cl)c2=O)cc1,71*
CCN(C[C@H]1[C@H](c2ccccc2)[C@@H](CO)N1C(=O)COC)S(C)(=O)=O,-92
CC(C)CC#Cc1cnc2c(c1)C(=O)N([C@H](C)CO)C[C@H](C)[C@@H](CN(C)CC1CCOCC1)O2,1
C[C@H](CO)N1C[C@H](C)[C@H](CN(C)C(=O)c2ccccc2F)Oc2ncc(-c3ccncc3)cc2C1=O,8
COc1ccc(C(C(=O)NC2CCCCC2)N(C(=O)CCl)c2cccc(Cl)c2)cc1 (centres undefined),55*
C[C@H]1CN([C@@H](C)CO)C(=O)c2cc(-c3cccnc3)cnc2O[C@@H]1CN(C)S(C)(=O)=O,-18
C[C@@H]1CN([C@H](C)CO)S(=O)(=O)c2ccc(Br)cc2O[C@H]1CN(C)C(=O)c1ccc2c(c1)OCO2,-1
CNC[C@H]1Oc2cc(C#C[C@H](C)O)ccc2S(=O)(=O)N([C@H](C)CO)C[C@@H]1C,-1
C[C@@H]1CN([C@@H](C)CO)C(=O)Cc2cc(NC(=O)NC3CCCCC3)ccc2O[C@H]1CN(C)Cc1ccncc1,3
CC(=O)Nc1ccc(C(=O)Nc2ccc(S(=O)(=O)NCC3CCCO3)cc2)cc1 (centres undefined),-97
SMILES,miR-122 inh
CCCNC(=O)N1C[C@@H]2[C@H](c3ccccc31)[C@@H](CO)N2C(=O)C1CCOCC1,39*
C[C@@H]1CN([C@H](C)CO)C(=O)c2cc(C#CC3(O)CCCC3)cnc2O[C@@H]1CN(C)S(C)(=O)=O,5
CCCNC(=O)N(C)C[C@@H]1Oc2cc(Br)ccc2S(=O)(=O)N([C@H](C)CO)C[C@@H]1C,6
C[C@@H]1CN([C@H](C)CO)C(=O)c2cc(-c3cncnc3)cnc2O[C@@H]1CN(C)Cc1ccc(F)cc1,4
CCC(=O)Nc1ccc2c(c1)OC[C@H](C)N(C(=O)c1ccncc1)C[C@@H](C)[C@H](OC)CN(C)C2=O,-7
Cc1noc(C)c1NC(=O)N(C)C[C@H]1Oc2cc(C#CCC(C)C)ccc2S(=O)(=O)N([C@@H](C)CO)C[C@H]1C,-54
Cc1ccc(S(=O)(=O)NCCC(C)C)cc1[N+](=O)[O-],-232
